Hit rate of the full screen: of about 410,000 compounds, about 2,000 (0.49%) were called active. About 8% were inconclusive and are not listed. Calls follow the shape of the full dose curve; tested in HEK293 reporter line. Only a selection was taken, and actives are over-represented in it overall.
Experiment: qHTS Assay for Foot and Mouth Disease Virus Antivirals: Primary Screen against the MLPCN compound library; also: nearly all actives have a fitted effect of over 55% in size
Details: FMDV antiviral cell-based qHTS; series mostly up to 57.9 µM; activity, negative = inhibition: at the top concentration
Potency is read from the fitted curve at half-maximal effect.

Row | SMILES | activity, negative = inhibition | Potency
1 | COC(=O)c1ccc2nc(-c3ccc(C#N)cc3)c(Cc3ccsc3)n2c1 | -30.6% (inactive) | –
2 | COc1ccccc1-c1nc(-c2ccccc2)nc(N2CCN(C)CC2)c1C#N | -30.4% (inactive) | –
3 | Cc1ccccc1-c1cnc2c(c1)C(=O)N([C@@H](C)CO)C[C@@H](C)[C@H](CN(C)Cc1ccccc1F)O2 | -11.7% (inactive) | –
4 | CN(c1ccccc1)S(=O)(=O)c1cccc(C(=O)Nc2cccc(C(=O)NC3CC3)c2)c1 | -47.3% (inactive) | –
5 | CC1Cc2nc(SCC(=O)N3CCN(c4ccccc4)CC3)n(C)c(=O)c2S1 (stereo not drawn) | -31.1% (inactive) | –
6 | O=C1c2cccnc2Oc2ccc(Cl)cc2N1Cc1ccc(F)cc1 | -37.2% (inactive) | –
7 | COc1ccc(Cl)cc1NC(=O)CCCS(=O)(=O)c1nc(-c2ccc(OC)c(OC)c2)cc(C(F)(F)F)n1 | – | 28.2 µM (active)
8 | Cc1ccc2c(c1)N(C(=O)Nc1cccc3c1CCCC3)CCO2 | -30.4% (inactive) | –
9 | COc1ccc(Oc2ncc3nc(-c4ccc(Cl)cc4)c(=O)n(CCC#N)c3n2)cc1 | -30.5% (inactive) | –
10 | Cc1ccc(C(=O)Nc2ccccc2C(=O)O)cc1S(=O)(=O)Nc1ccccc1 | 106% (inactive) | –
11 | CC(C)c1cc(Br)ccc1OCCCN1C(=O)NC(C)(C)C1=O | – | 28.2 µM (active)
12 | CN(CCOc1ccc(Cl)cc1)CC(=O)Nc1ccc(OC(F)(F)F)cc1 | -33.4% (inactive) | –
13 | CCNc1nc2c(c(=O)n(Cc3ccccc3)c(=O)n2C)n1Cc1ccccc1 | -32.7% (inactive) | –
14 | Cc1cccc(C(=O)O/N=C(\N)c2ccccn2)c1 | – | 8.91 µM (active)
15 | NC(=O)c1ccc(N2CCN(c3ccc(O)cc3)CC2)c([N+](=O)[O-])c1 | -35.5% (inactive) | –
16 | O=C1Nc2ccc([N+](=O)[O-])cc2OC1CCN1CCN(c2ccccc2)CC1 (stereo not drawn) | -30% (inactive) | –
17 | COc1cccc(-c2sc3ccc(OC)cc3c2-c2ccc(OCCN3CCCC3)cc2)c1 | -31.7% (inactive) | –
18 | COc1cc(NC(=O)c2ccc3oc(=O)c(S(=O)(=O)c4ccccc4)cc3c2)cc(OC)c1 | -26.9% (inactive) | –
19 | CS(=O)(=O)c1ccc(C(=O)OCC(=O)NCc2cccs2)cc1[N+](=O)[O-] | – | 25.1 µM (active)
20 | OCCCCCNc1ncnc2ccccc12 | -38.3% (inactive) | –
21 | COc1cc(C)c(-c2[nH]ncc2-c2csc(C)n2)c(O)c1 | -38.2% (inactive) | –

Row | SMILES | activity, negative = inhibition | Potency
22 | Cc1ccc(S(=O)(=O)N(C)C)cc1NC(=O)CSc1nc2ccccc2[nH]1 | -42% (inactive) | –
23 | O=C(Cc1ccccc1)NCC(=O)OCc1ccccc1F | -16.4% (inactive) | –
24 | COc1ccc2nc(NC(=O)c3ccco3)sc2c1 | – | 15.8 µM (active)
25 | Cc1cc(N2CCN(C(=O)c3ccco3)CC2)n2nc(-c3cccc(Cl)c3)cc2n1 | – | 22.4 µM (active)
26 | O=C(Nc1cccc(C(F)(F)F)c1)c1ccc2c(c1)nnn2C1CCCC1 | – | 12.6 µM (active)
27 | Fc1ccc(-c2noc(-c3ccc4c(c3)CCO4)n2)cc1 | – | 12.6 µM (active)
28 | Cc1ccc(NC(=O)C(=O)NCC2(c3ccccc3)CCCC2)cc1C | -33.4% (inactive) | –
29 | COc1ccc2nc(C)cc(SCC(=O)N/N=C/c3c(OC)ccc4ccccc34)c2c1 | -36.7% (inactive) | –
30 | [N-]=[N+]=CC(=O)C(Cc1ccccc1)N1C(=O)c2ccccc2C1=O (stereo not drawn) | -32.3% (inactive) | –
31 | CCOCCc1nnc(NC(=O)CS(=O)(=O)Cc2ccccc2)s1 | -32.2% (inactive) | –
32 | CC(=O)Nc1ccc(S(=O)(=O)Nc2nc3ccc(C)cc3s2)cc1 | 108% (inactive) | –
33 | COc1cc(OC)cc(C(=O)N[C@H](C(=O)Nc2nc3ccccc3[nH]2)C(C)C)c1 | -32.3% (inactive) | –
34 | O=C(/C=C/c1cc([N+](=O)[O-])ccc1OC(F)F)Nc1cccc([N+](=O)[O-])c1 | -28.7% (inactive) | –
35 | O=C(CCCCCN1C(=O)c2ccccc2C1=O)Nc1cccc(O)c1 | -35.8% (inactive) | –
36 | Cc1ccc2nc(-c3ccc(NC(=O)CCS(=O)(=O)c4ccccc4)cc3)sc2c1 | – | 10 µM (active)
37 | C=CCN1CC[C@]23c4c5ccc(O)c4O[C@H]2/C(=N/NC(=O)c2ccccc2)CC[C@@]3(O)[C@H]1C5 | -28.3% (inactive) | –
38 | Cc1cc(C(=O)CSc2nc3ccccc3[nH]2)c(C)n1Cc1ccco1 | – | 11.2 µM (active)
39 | O=C(c1ccc(F)cc1)N1CCC(c2nc(-c3ccc(S(=O)(=O)N4CCCC4)cc3)no2)CC1 | -35.1% (inactive) | –
40 | CCN1CCN(c2cc(-c3ccccc3)nc3cc(-c4cccc(F)c4)nn23)CC1 | -31.5% (inactive) | –
41 | Cc1nnc(SCC(=O)N2CCCC2)n1-c1ccc(F)cc1 | -42.8% (inactive) | –
42 | Cc1ccc(C(=O)Nc2ccc3c(c2)OCCO3)c(Cl)c1 | – | 11.2 µM (active)

Row | SMILES | activity, negative = inhibition | Potency
43 | Cc1ccc(-c2nnc(-c3ccccc3)c(N3CCOCC3)n2)cc1 | -32.6% (inactive) | –
44 | COc1ccccc1C(CNC(=O)c1ccc(-c2ccccc2Cl)o1)N1CCCC1 (stereo not drawn) | -35.2% (inactive) | –
45 | CC(C)c1cccc(C(C)C)c1NC(=O)CNCC(O)c1ccccc1 (stereo not drawn) | -30.4% (inactive) | –
46 | COC(OC)c1ccnc(-c2ccc(OC(=O)c3ccc(F)cc3)cc2)n1 | -38.9% (inactive) | –
47 | CN(c1ccc(OCC(=O)Nc2ccc(S(N)(=O)=O)cc2)cc1)S(=O)(=O)c1ccc(F)cc1 | -36.3% (inactive) | –
48 | O=C(Nc1ccc2nc(SCCOc3ccccc3)sc2c1)c1ccc2c(c1)OCO2 | -33.5% (inactive) | –
49 | COc1ccc(C(C)(O)c2nc(-c3ccncc3)cs2)cc1 (stereo not drawn) | -42.2% (inactive) | –
50 | O=C(Nc1ccccc1)/C(=C/c1ccccc1)c1ccccc1 | -36.4% (inactive) | –
51 | CCCn1nc(C(=O)Nc2nc(-c3ccccn3)cs2)c2ccccc2c1=O | -35.2% (inactive) | –
52 | CC(C)NC(=S)NN(c1ccccc1)c1ccccc1 | -35.6% (inactive) | –
53 | N#Cc1c(/N=C/c2cccs2)sc2c1CCCCC2 | – | 25.1 µM (active)
54 | COc1cccc(-n2c(/C=C\c3ccc(Cl)cc3)nc3ccccc3c2=O)c1 | -32.4% (inactive) | –
55 | CN(CC(=O)Nc1ccc(Cl)cc1)CC(=O)Nc1sc2c(c1C(N)=O)CCC2 | -41.6% (inactive) | –
56 | COc1ccc(CCCc2nnc(SCC(=O)Nc3cccc(C)c3)o2)cc1 | -33.1% (inactive) | –
57 | COc1ccccc1S(=O)(=O)Cc1ccc(C(=O)NCc2ccc3c(c2)OCO3)o1 | -32.7% (inactive) | –
58 | CCN(Cc1cc(=O)oc2cc(C)ccc12)c1ccccc1 | -38.6% (inactive) | –
59 | CC(C)(C)c1ccc(C(=O)O/N=C(\N)c2ccccn2)cc1 | -86.1% (inactive) | –
60 | CN(C(=O)OC(C)(C)C)c1ccc(-c2nc3ccccc3s2)cc1 | -100% (inactive) | –
61 | Cc1cccc(CNc2ncnc3ccc(-c4ccc5c(c4)OCCO5)cc23)c1 | -20.3% (inactive) | –
62 | CCn1c(N2CCC(C)CC2)nc2c1c(=O)n(C)c(=O)n2C | -41.6% (inactive) | –
63 | CC1CCC(C(C)C)C(OC(=O)Cn2c(-c3ccc(Br)cc3)[n+](C)c3ccccc32)C1 (stereo not drawn) | – | 15.8 µM (active)

Source: PubChem BioAssay AID1347131 (National Center for Advancing Translational Sciences (NCATS), 2019)
